Data on 4 compounds can be found in paper PMC11062922 (Nature Chemical Biology, 2023).

Like-named read-outs stand apart in the source and are kept apart here.

Parameters in all cases: species or system human, MV4-11 + K-562 + COLO205 + SK-N-BE2 + OVCAR-8
The subject of one experiment is COX5A. The note with it: read-out: apparent Kd; compound concentrations: 100 nM and 1000 nM (sheet 'Samples'), CATDS: 4.9189359622159999E-2; n = 1.
Another experiment deals with DCTPP1. Conditions: read-out: apparent Kd; compound concentrations: 100 nM and 1000 nM (sheet 'Samples'), CATDS: 4.6014352292288702E-2; n = 1.
The subject of a further experiment is T1, DJA1.
T1 construct: gene DNAJA1
Conditions: read-out: apparent Kd, compound concentrations: 100 nM and 1000 nM (sheet 'Samples'), n = 1.

The subject of another experiment is GSK3A. Conditions: read-out: apparent Kd; compound concentrations: 100 nM and 1000 nM (sheet 'Samples'), CATDS: 0.122036106459496; n = 1.
The next experiment has as its system GSK3B. Conditions: read-out: apparent Kd; compound concentrations: 100 nM and 1000 nM (sheet 'Samples'), CATDS: 7.9816759037496299E-2; n = 1.
The next experiment has as its system ICK. The note with it: read-out: apparent Kd; compound concentrations: 100 nM and 1000 nM (sheet 'Samples'), CATDS: 5.6669342720563003E-2; n = 1.
For the next experiment, the system named is IRAK4. The note with it: read-out: apparent Kd; compound concentrations: 100 nM and 1000 nM (sheet 'Samples'), CATDS: 4.1120656288718103E-2; n = 1.
The subject of the next experiment is NQO2. The note with it: read-out: apparent Kd, compound concentrations: 100 nM and 1000 nM (sheet 'Samples'), n = 1.
The subject of the next experiment is PDXK. Conditions: read-out: apparent Kd; compound concentrations: 100 nM and 1000 nM (sheet 'Samples'), CATDS: 4.47093082107951E-2; n = 1.
For another experiment, the system named is PKM. Conditions: read-out: apparent Kd; compound concentrations: 100 nM and 1000 nM (sheet 'Samples'), CATDS: 4.24178727539107E-2; n = 1.
The next experiment has as its system PRKCA. Conditions: read-out: apparent Kd; compound concentrations: 100 nM and 1000 nM (sheet 'Samples'), CATDS: 0.16671093509257301; n = 1.
Another experiment has as its system PRKCB. Conditions: read-out: apparent Kd; compound concentrations: 100 nM and 1000 nM (sheet 'Samples'), CATDS: 0.103401892254312; n = 1.
Another experiment deals with PRKCD. Conditions: read-out: apparent Kd; compound concentrations: 100 nM and 1000 nM (sheet 'Samples'), CATDS: 0.14677324190073199; n = 1.
A further experiment relates to PRKCQ. Conditions: read-out: apparent Kd; compound concentrations: 100 nM and 1000 nM (sheet 'Samples'), CATDS: 5.3878720766830299E-2; n = 1.
The test system of another experiment is RPS6KA3. Conditions: read-out: apparent Kd; compound concentrations: 100 nM and 1000 nM (sheet 'Samples'), CATDS: 4.20026996356445E-2; n = 1.
The test system of another experiment is RPS6KA6. Conditions: read-out: apparent Kd; compound concentrations: 100 nM and 1000 nM (sheet 'Samples'), CATDS: 0.184421750918566; n = 1.
A further experiment has as its system RPS6KB1. The note with it: read-out: apparent Kd; compound concentrations: 100 nM and 1000 nM (sheet 'Samples'), CATDS: 4.3958496024185799E-2; n = 1.
Another experiment deals with CSNK1D. Conditions: read-out: apparent Kd, compound concentrations: 100 nM and 1000 nM (sheet 'Samples'), n = 1.
The test system of a further experiment is CSNK1E. Conditions: read-out: apparent Kd, compound concentrations: 100 nM and 1000 nM (sheet 'Samples'), n = 1.
Another experiment has as its system MAPK10. The note with it: read-out: apparent Kd, compound concentrations: 100 nM and 1000 nM (sheet 'Samples'), n = 1.
The test system of a further experiment is MAPK11. The note with it: read-out: apparent Kd, compound concentrations: 100 nM and 1000 nM (sheet 'Samples'), n = 1.
Another experiment concerns MAPK14. The note with it: read-out: apparent Kd, compound concentrations: 100 nM and 1000 nM (sheet 'Samples'), n = 1.
The next experiment relates to MAPK9. Conditions: read-out: apparent Kd; compound concentrations: 100 nM and 1000 nM (sheet 'Samples'), CATDS: 9.6618855435108605E-2; n = 1.
In another experiment the test system is MAPKAPK2. Conditions: read-out: apparent Kd, compound concentrations: 100 nM and 1000 nM (sheet 'Samples'), n = 1.
The next experiment deals with NLK. The note with it: read-out: apparent Kd; compound concentrations: 100 nM and 1000 nM (sheet 'Samples'), CATDS: 5.8542673875263601E-2; n = 1.
For the next experiment, the system named is PRKD2. Conditions: read-out: apparent Kd; compound concentrations: 100 nM and 1000 nM (sheet 'Samples'), CATDS: 5.9855757256393E-2; n = 1.
The test system of a further experiment is PRKD3. Conditions: read-out: apparent Kd; compound concentrations: 100 nM and 1000 nM (sheet 'Samples'), CATDS: 5.6713144719272697E-2; n = 1.
Another experiment concerns RIPK2. Conditions: read-out: apparent Kd; compound concentrations: 100 nM and 1000 nM (sheet 'Samples'), CATDS: 7.7128877949965702E-2; n = 1.
Another experiment relates to MERTK. The note with it: read-out: apparent Kd; compound concentrations: 100 nM and 1000 nM (sheet 'Samples'), CATDS: 0.12955803655980599; n = 1.
In another experiment the test system is PIK3CD. The note with it: read-out: apparent Kd; compound concentrations: 100 nM and 1000 nM (sheet 'Samples'), CATDS: 0.42646415805735; n = 1.
For a further experiment, the system named is CSNK1A1. Conditions: read-out: apparent Kd; compound concentrations: 100 nM and 1000 nM (sheet 'Samples'), CATDS: 0.102503652768427; n = 1.

Take `CNCCCn1cc(C2=C(c3cn(C)c4ccccc34)C(=O)NC2=O)c2ccccc21.Cl` [RO0318044-001]: the potency estimated from few doses with COX5A is 925 nM; in the experiment with DCTPP1, 1150 nM; in the experiment with DJA1 (CATDS: 4.4193252056285201E-2), 1330 nM; in the experiment with GSK3A, 114 nM; in the experiment on GSK3B it was 263 nM; with ICK, 610 nM. The potency estimated from few doses with IRAK4 was 1750 nM; with NQO2 (CATDS: 4.4133222473916003E-2), 1330 nM; in the experiment on PDXK, 1270 nM; with PKM, 1550 nM; in the experiment on PRKCA, 67.8 nM; in the experiment on PRKCB, 154 nM. Also, the potency estimated from few doses is 83 nM with PRKCD; 703 nM in the experiment on PRKCQ; 1610 nM with RPS6KA3; 58.2 nM in the experiment on RPS6KA6; 1350 nM in the experiment on RPS6KB1.
Consider `C[C@H](O)CNc1cc(-c2[nH]c3cccnc3c2-c2ccc(F)cc2)ccn1.Cl` [RO3206145-001], for which the potency estimated from few doses with CSNK1D (CATDS: 0.227277196740168) was 36.6 nM; in the experiment on CSNK1E (CATDS: 0.13101963616975801), 99 nM; in the experiment with MAPK10 (CATDS: 6.3561216633857096E-2), 1000 nM; in the experiment with MAPK11 (CATDS: 0.18420027460355101) it was 51.5 nM; in the experiment on MAPK14 (CATDS: 0.188780888737105), 49.4 nM; in the experiment with MAPK9, 211 nM. For the same compound, the potency estimated from few doses with MAPKAPK2 (CATDS: 0.128658474948743) was 103 nM; in the experiment with NLK, 1550 nM; in the experiment with PRKD2 it was 1370 nM; in the experiment on PRKD3, 1880 nM; in the experiment on RIPK2, 441 nM.
With `COc1nccc(-c2c(-c3ccc(F)cc3)ncn2CCCN2CCOCC2)n1` [SB-282852], the potency estimated from few doses was 746 nM with CSNK1D (CATDS: 0.15826837082796799); 1580 nM in the experiment with CSNK1E (CATDS: 0.12159851027947199); 722 nM with MAPK14 (CATDS: 0.160477931801707); 478 nM in the experiment on MAPKAPK2 (CATDS: 0.19368451795267799); 1280 nM with MERTK; 128 nM in the experiment with PIK3CD.
Regarding `CCOc1nccc(-c2c(-c3ccc(F)cc3)ncn2C2CCNCC2)n1` [SB-249175], the potency estimated from few doses with CSNK1A1 was 294 nM; in the experiment on CSNK1D (CATDS: 0.31219473795395603) it was 16.6 nM; in the experiment on CSNK1E (CATDS: 0.18119769412776501), 46.9 nM; in the experiment on DJA1 (CATDS: 7.1447025322651805E-2), 1630 nM; with MAPK10 (CATDS: 7.1245555578464306E-2), 1660 nM; in the experiment on MAPK11 (CATDS: 7.9204394656965396E-2) it was 935 nM. Moreover, the potency estimated from few doses in the experiment with MAPK14 (CATDS: 0.21634918417803001) was 31.9 nM; with MAPKAPK2 (CATDS: 0.24140517483875701) it was 25.8 nM; with NQO2 (CATDS: 7.6337001924779102E-2) it was 1130 nM.
